In ChEMBL document CHEMBL1961873, “Compounds: GSK PKIS; Assays: Nanosyn kinase panel” (2012):

Tests used:
[1] = target: T1, Tyrosine-protein kinase ITK/TSK (Homo sapiens) (UniProt Q08881); settings: at 1 µM;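 further: values are mean percent inhibition of ITK from the GSK PKIS screen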
T1 sequence (whole entry): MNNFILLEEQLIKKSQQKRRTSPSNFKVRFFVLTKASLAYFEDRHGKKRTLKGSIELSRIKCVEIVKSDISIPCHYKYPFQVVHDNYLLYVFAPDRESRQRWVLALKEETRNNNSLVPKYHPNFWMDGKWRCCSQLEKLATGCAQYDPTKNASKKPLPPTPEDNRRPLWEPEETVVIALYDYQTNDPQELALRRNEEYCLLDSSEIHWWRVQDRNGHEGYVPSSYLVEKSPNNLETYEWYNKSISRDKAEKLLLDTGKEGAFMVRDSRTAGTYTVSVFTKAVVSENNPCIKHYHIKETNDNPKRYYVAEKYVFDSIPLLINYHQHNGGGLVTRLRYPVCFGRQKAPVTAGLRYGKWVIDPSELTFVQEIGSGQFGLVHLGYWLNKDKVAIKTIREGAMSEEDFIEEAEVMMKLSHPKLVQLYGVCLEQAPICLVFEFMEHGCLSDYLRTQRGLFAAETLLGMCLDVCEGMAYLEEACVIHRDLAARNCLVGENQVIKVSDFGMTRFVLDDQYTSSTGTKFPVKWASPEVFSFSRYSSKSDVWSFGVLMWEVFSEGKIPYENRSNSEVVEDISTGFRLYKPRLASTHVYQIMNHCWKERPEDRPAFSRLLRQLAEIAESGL

[2] = target: Tyrosine-protein kinase JAK1 (Homo sapiens) (UniProt P23458); settings: at 0.1 µM
[3] = target: Tyrosine-protein kinase JAK1 (Homo sapiens) (UniProt P23458); settings: at 1 µM
[4] = target: Tyrosine-protein kinase JAK2 (Homo sapiens) (UniProt O60674); settings: at 0.1 µM
[5] = target: Tyrosine-protein kinase JAK2 (Homo sapiens) (UniProt O60674); settings: at 1 µM
[6] = target: T2, Tyrosine-protein kinase JAK3 (Homo sapiens) (UniProt P52333); settings: at 0.1 µM
T2 sequence (whole entry): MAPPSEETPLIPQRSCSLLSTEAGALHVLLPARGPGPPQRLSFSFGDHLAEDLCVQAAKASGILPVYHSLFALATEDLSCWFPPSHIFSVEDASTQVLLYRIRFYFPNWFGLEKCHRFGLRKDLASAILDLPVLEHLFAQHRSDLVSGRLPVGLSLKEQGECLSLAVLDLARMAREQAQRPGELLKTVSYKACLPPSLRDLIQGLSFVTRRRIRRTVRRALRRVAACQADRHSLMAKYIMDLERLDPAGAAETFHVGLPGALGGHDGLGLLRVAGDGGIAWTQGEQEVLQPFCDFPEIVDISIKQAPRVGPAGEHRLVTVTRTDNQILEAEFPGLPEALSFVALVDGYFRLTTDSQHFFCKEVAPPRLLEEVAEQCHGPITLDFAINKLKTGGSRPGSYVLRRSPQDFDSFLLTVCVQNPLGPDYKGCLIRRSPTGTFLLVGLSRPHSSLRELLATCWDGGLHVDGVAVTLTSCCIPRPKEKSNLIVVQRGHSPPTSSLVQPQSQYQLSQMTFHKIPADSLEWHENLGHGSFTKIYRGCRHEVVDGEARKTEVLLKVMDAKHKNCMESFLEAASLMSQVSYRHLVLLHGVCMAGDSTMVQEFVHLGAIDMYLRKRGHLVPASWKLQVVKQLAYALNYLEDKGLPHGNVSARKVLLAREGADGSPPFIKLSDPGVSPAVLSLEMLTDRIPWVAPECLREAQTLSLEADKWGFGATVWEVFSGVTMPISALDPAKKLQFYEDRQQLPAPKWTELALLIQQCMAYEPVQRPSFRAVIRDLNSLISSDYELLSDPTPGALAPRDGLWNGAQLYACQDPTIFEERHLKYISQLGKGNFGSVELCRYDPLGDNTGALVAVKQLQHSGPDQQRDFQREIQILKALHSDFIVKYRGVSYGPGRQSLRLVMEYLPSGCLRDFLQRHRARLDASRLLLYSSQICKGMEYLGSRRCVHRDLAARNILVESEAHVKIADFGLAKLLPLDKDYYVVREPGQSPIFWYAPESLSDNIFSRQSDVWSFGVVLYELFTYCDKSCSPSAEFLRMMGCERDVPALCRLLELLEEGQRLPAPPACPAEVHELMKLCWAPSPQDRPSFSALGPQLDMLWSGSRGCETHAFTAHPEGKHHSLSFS

[7] = target: T2, Tyrosine-protein kinase JAK3 (Homo sapiens); settings: at 1 µM
[8] = target: Vascular endothelial growth factor receptor 2 (Homo sapiens) (UniProt P35968); settings: at 0.1 µM
[9] = target: Vascular endothelial growth factor receptor 2 (Homo sapiens) (UniProt P35968); settings: at 1 µM
[10] = target: Mast/stem cell growth factor receptor Kit (Homo sapiens) (UniProt P10721); settings: at 0.1 µM
[11] = target: Mast/stem cell growth factor receptor Kit (Homo sapiens) (UniProt P10721); settings: at 1 µM
[12] = tested on: Mast/stem cell growth factor receptor Kit (Homo sapiens), P10721 [D816V]; settings: at 0.1 µM
[13] = tested on: Mast/stem cell growth factor receptor Kit (Homo sapiens), P10721 [D816V]; settings: at 1 µM
[14] = tested on: Mast/stem cell growth factor receptor Kit (Homo sapiens), P10721 [T670I]; settings: at 0.1 µM
[15] = tested on: Mast/stem cell growth factor receptor Kit (Homo sapiens), P10721 [T670I]; settings: at 1 µM
[16] = tested on: Mast/stem cell growth factor receptor Kit (Homo sapiens), P10721 [V560G]; settings: at 0.1 µM
[17] = tested on: Mast/stem cell growth factor receptor Kit (Homo sapiens), P10721 [V560G]; settings: at 1 µM
[18] = target: Tyrosine-protein kinase Lck (Homo sapiens) (UniProt P06239); settings: at 0.1 µM
[19] = target: Tyrosine-protein kinase Lck (Homo sapiens) (UniProt P06239); settings: at 1 µM
[20] = target: Leukocyte tyrosine kinase receptor (Homo sapiens) (UniProt P29376); settings: at 0.1 µM
Chain of Leukocyte tyrosine kinase receptor (Homo sapiens) (P29376 whole entry): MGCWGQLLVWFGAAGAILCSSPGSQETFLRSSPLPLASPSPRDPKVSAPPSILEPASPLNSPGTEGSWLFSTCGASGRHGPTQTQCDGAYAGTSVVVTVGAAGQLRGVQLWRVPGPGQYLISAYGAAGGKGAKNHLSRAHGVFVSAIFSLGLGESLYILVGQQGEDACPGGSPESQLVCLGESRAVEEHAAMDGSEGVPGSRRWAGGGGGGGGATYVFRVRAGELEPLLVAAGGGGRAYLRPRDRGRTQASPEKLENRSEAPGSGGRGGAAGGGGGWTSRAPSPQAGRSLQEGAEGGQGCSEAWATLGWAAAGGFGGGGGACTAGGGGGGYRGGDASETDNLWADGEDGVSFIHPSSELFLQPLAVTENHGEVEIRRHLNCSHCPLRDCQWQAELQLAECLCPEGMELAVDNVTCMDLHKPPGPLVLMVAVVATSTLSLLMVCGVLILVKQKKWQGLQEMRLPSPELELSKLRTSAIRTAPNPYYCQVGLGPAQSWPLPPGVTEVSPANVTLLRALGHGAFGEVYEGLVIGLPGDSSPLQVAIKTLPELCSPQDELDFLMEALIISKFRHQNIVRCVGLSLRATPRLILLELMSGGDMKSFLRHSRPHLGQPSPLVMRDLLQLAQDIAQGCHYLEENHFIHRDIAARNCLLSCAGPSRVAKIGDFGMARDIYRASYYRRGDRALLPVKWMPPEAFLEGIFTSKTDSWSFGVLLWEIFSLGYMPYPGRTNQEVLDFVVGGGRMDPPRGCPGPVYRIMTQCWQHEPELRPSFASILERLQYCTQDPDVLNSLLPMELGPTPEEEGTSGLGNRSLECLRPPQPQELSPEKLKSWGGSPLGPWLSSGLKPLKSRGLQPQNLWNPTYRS

Chain of Tyrosine-protein kinase JAK2 (Homo sapiens) (O60674 whole entry): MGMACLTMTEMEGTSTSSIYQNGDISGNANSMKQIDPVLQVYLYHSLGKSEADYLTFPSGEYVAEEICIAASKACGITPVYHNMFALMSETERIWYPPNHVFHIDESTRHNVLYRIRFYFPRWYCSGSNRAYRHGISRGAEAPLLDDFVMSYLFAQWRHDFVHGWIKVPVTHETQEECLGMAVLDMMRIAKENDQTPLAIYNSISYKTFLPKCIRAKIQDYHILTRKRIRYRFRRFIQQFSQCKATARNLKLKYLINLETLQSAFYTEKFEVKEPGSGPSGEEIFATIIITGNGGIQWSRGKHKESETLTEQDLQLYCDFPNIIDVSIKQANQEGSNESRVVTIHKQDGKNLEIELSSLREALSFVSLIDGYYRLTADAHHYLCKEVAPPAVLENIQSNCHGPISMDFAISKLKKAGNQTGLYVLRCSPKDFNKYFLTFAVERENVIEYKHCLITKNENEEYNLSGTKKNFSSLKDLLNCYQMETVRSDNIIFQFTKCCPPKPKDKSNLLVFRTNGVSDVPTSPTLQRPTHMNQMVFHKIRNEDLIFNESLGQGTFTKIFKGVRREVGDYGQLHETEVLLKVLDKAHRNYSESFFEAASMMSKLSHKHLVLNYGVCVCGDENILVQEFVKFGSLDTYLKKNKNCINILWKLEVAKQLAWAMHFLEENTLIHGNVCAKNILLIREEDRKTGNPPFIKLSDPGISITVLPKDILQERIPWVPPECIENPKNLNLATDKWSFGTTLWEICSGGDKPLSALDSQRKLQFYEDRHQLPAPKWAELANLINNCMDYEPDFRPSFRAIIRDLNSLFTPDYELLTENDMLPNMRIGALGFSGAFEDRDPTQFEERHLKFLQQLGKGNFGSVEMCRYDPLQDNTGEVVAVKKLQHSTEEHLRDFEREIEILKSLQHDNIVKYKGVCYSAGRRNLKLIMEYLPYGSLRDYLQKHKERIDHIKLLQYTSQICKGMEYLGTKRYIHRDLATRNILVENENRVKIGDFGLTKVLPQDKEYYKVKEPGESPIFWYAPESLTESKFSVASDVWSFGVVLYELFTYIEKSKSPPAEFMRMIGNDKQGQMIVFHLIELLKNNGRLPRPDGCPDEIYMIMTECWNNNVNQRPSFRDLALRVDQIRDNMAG
Chain of Tyrosine-protein kinase JAK1 (Homo sapiens) (P23458 whole entry): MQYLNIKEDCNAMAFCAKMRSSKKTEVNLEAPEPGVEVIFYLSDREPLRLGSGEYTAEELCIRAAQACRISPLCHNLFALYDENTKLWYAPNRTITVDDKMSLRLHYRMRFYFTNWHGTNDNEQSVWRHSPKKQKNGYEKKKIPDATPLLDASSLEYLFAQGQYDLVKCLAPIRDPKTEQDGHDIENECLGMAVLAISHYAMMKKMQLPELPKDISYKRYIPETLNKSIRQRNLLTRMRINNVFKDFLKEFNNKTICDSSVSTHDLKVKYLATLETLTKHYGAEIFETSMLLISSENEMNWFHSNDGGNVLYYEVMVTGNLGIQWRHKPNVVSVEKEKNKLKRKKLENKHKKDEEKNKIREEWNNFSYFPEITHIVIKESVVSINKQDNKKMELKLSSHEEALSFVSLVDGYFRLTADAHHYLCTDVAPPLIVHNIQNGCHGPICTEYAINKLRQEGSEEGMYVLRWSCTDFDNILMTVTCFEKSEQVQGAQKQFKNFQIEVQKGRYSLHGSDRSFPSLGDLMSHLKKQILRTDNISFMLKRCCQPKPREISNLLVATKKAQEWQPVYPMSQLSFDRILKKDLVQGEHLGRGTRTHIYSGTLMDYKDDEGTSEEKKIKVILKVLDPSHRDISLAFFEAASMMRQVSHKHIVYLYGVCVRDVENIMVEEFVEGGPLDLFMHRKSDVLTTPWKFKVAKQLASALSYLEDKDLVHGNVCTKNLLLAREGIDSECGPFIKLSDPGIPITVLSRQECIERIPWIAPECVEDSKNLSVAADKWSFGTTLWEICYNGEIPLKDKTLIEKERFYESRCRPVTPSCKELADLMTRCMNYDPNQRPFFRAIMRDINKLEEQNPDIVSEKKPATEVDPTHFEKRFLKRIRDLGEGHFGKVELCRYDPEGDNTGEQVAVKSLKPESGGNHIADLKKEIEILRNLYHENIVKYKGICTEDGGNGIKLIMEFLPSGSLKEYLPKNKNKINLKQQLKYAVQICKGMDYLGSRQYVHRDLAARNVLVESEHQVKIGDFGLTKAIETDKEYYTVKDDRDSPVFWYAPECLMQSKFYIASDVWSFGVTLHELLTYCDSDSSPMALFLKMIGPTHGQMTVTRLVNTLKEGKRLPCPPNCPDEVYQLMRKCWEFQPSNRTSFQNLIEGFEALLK
Chain of Mast/stem cell growth factor receptor Kit (Homo sapiens), P10721 [D816V] (P10721 whole entry D816V): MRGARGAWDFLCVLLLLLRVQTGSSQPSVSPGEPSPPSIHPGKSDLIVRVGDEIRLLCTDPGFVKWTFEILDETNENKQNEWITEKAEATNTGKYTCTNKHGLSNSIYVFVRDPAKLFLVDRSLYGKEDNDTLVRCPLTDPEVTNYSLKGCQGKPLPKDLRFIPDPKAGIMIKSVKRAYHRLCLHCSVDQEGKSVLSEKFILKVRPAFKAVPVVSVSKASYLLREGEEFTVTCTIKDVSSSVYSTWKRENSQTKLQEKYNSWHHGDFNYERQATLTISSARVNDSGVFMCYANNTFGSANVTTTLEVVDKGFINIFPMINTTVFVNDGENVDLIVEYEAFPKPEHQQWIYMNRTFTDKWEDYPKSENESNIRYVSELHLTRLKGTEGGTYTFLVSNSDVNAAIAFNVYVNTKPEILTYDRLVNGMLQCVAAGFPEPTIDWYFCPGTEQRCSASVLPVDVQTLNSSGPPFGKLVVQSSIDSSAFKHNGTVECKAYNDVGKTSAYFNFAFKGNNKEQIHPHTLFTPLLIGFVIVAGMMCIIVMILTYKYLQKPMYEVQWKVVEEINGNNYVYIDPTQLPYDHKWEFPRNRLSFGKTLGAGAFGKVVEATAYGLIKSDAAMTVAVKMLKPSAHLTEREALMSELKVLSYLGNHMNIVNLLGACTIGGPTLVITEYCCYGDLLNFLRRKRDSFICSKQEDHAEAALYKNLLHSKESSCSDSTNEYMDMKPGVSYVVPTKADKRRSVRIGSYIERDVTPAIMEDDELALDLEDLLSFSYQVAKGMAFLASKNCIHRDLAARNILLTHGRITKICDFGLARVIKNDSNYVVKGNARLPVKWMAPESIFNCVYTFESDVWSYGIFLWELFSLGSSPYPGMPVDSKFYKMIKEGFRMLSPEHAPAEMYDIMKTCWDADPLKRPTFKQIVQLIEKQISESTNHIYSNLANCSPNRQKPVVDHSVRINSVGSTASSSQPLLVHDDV
Chain of Mast/stem cell growth factor receptor Kit (Homo sapiens), P10721 [T670I] (P10721 whole entry T670I): as the sequence (P10721 whole entry D816V) above, with T670I, V816D counted along it
Chain of Tyrosine-protein kinase Lck (Homo sapiens) (P06239 2-509 limits assumed): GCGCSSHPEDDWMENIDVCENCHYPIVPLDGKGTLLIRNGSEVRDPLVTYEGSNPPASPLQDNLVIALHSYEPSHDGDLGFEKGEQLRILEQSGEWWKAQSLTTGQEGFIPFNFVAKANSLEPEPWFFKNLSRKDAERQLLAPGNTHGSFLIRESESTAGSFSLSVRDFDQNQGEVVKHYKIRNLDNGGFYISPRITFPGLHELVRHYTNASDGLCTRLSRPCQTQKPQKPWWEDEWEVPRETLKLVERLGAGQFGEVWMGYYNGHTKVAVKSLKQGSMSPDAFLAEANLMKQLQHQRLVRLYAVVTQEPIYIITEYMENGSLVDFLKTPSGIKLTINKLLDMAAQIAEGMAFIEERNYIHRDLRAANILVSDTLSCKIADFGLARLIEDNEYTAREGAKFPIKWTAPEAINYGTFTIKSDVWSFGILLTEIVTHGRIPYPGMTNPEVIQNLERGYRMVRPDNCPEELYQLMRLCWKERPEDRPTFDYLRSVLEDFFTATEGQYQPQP
Chain of Mast/stem cell growth factor receptor Kit (Homo sapiens) (P10721 whole entry): as the sequence (P10721 whole entry D816V) above, with V816D counted along it
Chain of Mast/stem cell growth factor receptor Kit (Homo sapiens), P10721 [V560G] (P10721 whole entry V560G): as the sequence (P10721 whole entry D816V) above, with V560G, V816D counted along it

| SMILES | inhibition [1] | inhibition [2] | inhibition [3] | inhibition [4] | inhibition [5] | inhibition [6] | inhibition [7] | inhibition [8] | inhibition [9] | inhibition [10] | inhibition [11] | inhibition [12] | inhibition [13] | inhibition [14] | inhibition [15] | inhibition [16] | inhibition [17] | inhibition [18] | inhibition [19] | inhibition [20] |
| --- | --- | --- | --- | --- | --- | --- | --- | --- | --- | --- | --- | --- | --- | --- | --- | --- | --- | --- | --- | --- |
| CN1CCC(n2cnc(-c3ccc(F)cc3)c2-c2ccnc(Nc3ccccc3)n2)CC1 | 1.68% | 1.51% | 8.4% | 0.27% | 0.26% | -0.54% | 1.46% | 4.35% | 12.4% | 2.33% | 6% | 1.84% | 2.39% | 3.38% | 1.42% | -1.35% | 4.06% | 4.17% | 20.5% | 2.75% |
| CS(=O)(=O)CCNCc1coc(-c2ccc3ncnc(Nc4ccc(OCc5ccccc5)cc4)c3c2)c1 | 1.57% | -1.63% | 0.69% | 1.12% | 1.93% | -1.53% | 0.54% | 4.63% | 7.45% | -0.21% | 8.33% | 0.03% | 1.72% | 2.17% | 3.24% | 0.76% | 2.94% | 3.8% | 14.4% | 4.91% |
| Fc1cccc(COc2ccc(Nc3ncnc4sc(-c5ccco5)cc34)cc2Cl)c1 | 3.14% | 0.17% | 3.56% | 1.34% | 1.22% | -3.93% | -1.55% | 3.37% | 10.4% | 6.1% | 6.21% | 3.37% | 6.34% | 2.63% | 3.7% | -0.3% | 0.57% | 3.21% | 5.67% | 3.44% |
